34 targets from the supplement of paper PMC6411743 can be followed below.

± gives the standard deviation of the averaged measurements. About 5,400 targets were measured; listed, in parts, are those with the largest changes and a random draw of the rest.

Sequence of UniProt Q6NVY1 (Q6NVY1 whole entry, one chain of several): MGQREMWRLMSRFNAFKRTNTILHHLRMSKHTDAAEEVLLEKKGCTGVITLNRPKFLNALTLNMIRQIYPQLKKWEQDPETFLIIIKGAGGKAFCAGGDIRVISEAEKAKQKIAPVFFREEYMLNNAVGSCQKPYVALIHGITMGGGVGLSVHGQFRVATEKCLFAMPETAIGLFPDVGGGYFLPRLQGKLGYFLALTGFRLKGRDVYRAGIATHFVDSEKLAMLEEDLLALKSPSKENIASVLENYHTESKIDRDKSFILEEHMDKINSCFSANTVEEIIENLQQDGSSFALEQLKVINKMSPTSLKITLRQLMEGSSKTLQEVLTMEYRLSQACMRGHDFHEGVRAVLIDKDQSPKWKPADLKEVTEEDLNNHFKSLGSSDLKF
Sequence of UniProt P17987 (P17987 whole entry, one chain of several): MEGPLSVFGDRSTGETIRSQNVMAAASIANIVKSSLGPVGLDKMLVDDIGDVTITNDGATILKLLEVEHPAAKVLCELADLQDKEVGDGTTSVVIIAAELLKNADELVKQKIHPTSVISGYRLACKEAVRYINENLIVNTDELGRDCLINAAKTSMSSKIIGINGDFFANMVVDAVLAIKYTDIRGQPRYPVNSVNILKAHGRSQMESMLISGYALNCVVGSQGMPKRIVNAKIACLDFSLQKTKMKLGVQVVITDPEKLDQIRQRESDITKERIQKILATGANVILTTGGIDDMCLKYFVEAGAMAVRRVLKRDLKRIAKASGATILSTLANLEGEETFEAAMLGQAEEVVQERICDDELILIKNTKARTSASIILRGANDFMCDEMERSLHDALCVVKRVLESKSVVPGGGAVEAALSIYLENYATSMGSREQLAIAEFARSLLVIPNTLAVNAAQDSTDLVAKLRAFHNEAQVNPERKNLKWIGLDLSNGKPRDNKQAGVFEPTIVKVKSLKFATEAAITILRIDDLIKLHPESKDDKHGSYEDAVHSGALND
Sequence of UniProt Q96KA5 (Q96KA5 whole entry, one chain of several): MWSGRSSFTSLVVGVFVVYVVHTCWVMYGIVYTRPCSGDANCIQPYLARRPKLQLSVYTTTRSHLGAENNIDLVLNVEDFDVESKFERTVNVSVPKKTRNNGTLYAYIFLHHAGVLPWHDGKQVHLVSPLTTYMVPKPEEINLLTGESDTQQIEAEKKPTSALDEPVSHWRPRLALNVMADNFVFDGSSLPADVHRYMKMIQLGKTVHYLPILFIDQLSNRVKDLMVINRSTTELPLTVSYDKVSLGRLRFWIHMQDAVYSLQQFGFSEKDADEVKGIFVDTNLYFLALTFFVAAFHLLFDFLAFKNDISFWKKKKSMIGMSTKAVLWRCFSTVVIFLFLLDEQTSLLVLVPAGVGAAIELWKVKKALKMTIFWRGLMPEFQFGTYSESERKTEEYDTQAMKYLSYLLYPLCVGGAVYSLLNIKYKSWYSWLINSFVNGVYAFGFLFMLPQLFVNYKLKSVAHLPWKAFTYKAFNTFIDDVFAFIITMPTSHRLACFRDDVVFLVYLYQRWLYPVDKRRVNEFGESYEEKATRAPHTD
Sequence of UniProt Q9BTT0 (Q9BTT0 whole entry, one chain of several): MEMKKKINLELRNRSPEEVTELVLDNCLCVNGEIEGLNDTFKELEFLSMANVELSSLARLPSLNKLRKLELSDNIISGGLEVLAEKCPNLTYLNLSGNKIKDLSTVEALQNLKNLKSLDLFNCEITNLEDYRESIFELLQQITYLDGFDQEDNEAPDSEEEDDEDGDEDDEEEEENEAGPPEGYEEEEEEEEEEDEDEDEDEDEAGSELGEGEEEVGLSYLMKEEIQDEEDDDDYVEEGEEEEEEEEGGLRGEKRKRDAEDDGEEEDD
Sequence of UniProt P07766 (P07766 whole entry, one chain of several): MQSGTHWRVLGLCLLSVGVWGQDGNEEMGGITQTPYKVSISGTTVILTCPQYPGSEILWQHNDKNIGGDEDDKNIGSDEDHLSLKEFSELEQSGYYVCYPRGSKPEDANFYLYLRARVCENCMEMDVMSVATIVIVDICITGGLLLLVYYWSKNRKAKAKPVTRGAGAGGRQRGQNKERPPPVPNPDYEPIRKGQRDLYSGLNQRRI
Sequence of UniProt Q9BQ75 (Q9BQ75 whole entry, one chain of several): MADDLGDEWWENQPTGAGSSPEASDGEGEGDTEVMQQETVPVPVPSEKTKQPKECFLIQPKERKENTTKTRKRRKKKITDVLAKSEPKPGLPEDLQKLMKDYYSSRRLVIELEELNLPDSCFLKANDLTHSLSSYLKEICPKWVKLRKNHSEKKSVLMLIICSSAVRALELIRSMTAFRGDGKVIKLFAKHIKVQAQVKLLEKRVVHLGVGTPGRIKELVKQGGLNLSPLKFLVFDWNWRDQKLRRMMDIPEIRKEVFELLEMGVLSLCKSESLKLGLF
Sequence of UniProt Q13615 (Q13615 whole entry, one chain of several): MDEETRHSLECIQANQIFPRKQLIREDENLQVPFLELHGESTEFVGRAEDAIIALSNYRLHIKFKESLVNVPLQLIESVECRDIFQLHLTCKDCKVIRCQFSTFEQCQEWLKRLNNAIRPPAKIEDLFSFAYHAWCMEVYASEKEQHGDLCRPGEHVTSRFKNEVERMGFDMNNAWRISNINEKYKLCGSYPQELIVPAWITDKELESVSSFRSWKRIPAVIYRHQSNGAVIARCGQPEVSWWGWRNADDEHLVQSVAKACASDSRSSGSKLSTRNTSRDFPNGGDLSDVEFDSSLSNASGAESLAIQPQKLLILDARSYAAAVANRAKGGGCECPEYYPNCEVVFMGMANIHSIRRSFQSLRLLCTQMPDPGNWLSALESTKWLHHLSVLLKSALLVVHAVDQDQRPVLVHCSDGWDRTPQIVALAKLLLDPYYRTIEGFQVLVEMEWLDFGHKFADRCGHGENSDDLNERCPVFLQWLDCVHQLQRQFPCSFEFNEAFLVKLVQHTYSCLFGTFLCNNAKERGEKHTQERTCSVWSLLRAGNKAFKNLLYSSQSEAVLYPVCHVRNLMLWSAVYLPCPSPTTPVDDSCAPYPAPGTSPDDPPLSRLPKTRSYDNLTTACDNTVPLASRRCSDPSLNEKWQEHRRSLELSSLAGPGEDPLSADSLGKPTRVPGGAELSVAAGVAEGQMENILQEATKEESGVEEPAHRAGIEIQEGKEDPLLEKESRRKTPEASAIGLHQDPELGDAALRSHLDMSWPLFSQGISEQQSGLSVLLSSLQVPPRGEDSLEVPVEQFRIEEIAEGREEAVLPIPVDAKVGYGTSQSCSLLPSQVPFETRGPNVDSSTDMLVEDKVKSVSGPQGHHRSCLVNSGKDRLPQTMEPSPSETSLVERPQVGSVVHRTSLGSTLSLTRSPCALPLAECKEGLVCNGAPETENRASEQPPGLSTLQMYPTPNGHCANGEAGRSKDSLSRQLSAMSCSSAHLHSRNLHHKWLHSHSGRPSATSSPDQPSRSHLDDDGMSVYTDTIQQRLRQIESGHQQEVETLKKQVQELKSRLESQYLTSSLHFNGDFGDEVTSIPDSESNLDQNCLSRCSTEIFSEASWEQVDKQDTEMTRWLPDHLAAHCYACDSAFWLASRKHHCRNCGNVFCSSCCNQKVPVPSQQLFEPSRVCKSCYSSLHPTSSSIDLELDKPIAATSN
Sequence of UniProt Q8TAG9 (Q8TAG9 whole entry, one chain of several): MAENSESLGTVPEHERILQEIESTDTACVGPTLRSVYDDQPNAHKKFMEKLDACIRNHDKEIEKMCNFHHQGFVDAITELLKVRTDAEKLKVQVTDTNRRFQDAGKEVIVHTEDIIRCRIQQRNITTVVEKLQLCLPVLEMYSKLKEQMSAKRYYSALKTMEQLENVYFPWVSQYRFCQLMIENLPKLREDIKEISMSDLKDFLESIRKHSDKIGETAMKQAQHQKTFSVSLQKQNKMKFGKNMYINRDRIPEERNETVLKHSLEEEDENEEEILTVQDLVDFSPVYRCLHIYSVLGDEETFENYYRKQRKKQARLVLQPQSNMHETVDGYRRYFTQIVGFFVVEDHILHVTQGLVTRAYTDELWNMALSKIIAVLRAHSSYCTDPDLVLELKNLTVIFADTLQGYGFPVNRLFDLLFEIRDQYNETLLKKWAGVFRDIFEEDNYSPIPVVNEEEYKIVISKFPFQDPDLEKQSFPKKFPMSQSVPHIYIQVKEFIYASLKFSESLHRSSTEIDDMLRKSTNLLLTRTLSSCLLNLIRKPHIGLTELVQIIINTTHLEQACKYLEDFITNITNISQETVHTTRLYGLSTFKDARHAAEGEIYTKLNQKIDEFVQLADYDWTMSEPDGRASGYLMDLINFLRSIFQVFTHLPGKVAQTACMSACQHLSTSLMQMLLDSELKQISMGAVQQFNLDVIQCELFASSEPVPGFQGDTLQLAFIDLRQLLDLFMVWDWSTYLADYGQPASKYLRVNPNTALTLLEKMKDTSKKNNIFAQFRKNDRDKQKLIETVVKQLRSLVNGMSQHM
Sequence of UniProt O15372 (O15372 whole entry, one chain of several): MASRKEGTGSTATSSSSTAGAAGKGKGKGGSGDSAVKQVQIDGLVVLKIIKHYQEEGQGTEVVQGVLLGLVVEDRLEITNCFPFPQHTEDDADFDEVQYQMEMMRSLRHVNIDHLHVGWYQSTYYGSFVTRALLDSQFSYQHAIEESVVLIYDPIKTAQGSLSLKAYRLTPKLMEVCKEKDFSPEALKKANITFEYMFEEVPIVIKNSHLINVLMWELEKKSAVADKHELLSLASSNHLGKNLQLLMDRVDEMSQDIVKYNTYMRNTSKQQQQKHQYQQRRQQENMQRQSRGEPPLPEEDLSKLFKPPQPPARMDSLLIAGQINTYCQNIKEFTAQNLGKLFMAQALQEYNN
Sequence of UniProt P56556 (P56556 whole entry, one chain of several): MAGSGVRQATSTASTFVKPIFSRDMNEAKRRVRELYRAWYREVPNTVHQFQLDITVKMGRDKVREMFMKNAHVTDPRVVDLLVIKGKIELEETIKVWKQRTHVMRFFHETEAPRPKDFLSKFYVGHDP
Sequence of UniProt Q16629 (Q16629 whole entry, one chain of several): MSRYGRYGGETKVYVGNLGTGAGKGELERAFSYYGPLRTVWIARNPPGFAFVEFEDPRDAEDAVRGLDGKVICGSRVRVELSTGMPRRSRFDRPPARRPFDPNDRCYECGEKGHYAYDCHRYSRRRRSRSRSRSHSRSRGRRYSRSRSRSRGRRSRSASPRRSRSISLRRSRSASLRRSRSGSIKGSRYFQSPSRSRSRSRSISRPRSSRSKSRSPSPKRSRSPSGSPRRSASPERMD

Compound in the experiment: Nc1nc2c(ncn2[C@@H]2O[C@H](COP(=O)(O)OP(=O)(O)OP(=O)(O)O)[C@@H](O)[C@H]2O)c(=O)[nH]1 [guanosine triphosphate]
Description: NP40-soluble protein abundance relative to vehicle (solubility fold change) (ratio); higher = more soluble protein in presence of GTP. The conditions noted are these: concentration: 10mM. The essentials: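 Jurkat crude lysate (Dounce-homogenised) was treated with eight concentrations from 0.1 to 10 mM for 10 min at room temperature, then 3 min at 37 °C. It was solubilised with 0.8% NP40 and benzonase (60 min, 4 °C) and ultracentrifuged, and the supernatant was TMT-labelled for LC-MS/MS. Intensities were vsn-normalised, and the value is the fold change against the NP40-processed vehicle per replicate, from three independent experiments.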
As to G3V394|Q9Y4I1-3 (UniProt Q9Y4I1), the NP40-soluble protein abundance came to 2.51 ± 0.36. The result for E7EW84|Q8TAG9 (UniProt Q8TAG9) reads 0.966 ± 0.18; that for “B1AL05|H0Y6Y8|H0YBU8|Q8N983|Q8N983-2|Q8N983-3|Q8N983-4|Q8N983-6|Q8N983-7 (UniProt Q8N983)”, 1.59 ± 0.65. To F2Z2Y4|O00764|O00764-2 (UniProt O00764) belongs 0.868 ± 0.086; to B3KS98|O15372 (UniProt O15372), 1.8 ± 0.36; to “A0A0B4J1Z1|C9JAB2|Q16629|Q16629-2|Q16629-3|Q16629-4 (UniProt Q16629)”, 1.75 ± 0.52. To E9PRF4|Q15047|Q15047-3 (UniProt Q15047) belongs 0.862 ± 0.017; to “A0A087WWH3|Q9NZM4|Q9NZM4-2 (UniProt Q9NZM4)”, 1.33 ± 0.38; to B9ZVT1|Q8IXT5 (UniProt Q8IXT5), 1.48 ± 0.39.

Take “A0A087WY71|Q96CW1|Q96CW1-2 (UniProt Q96CW1)”: the NP40-soluble protein abundance was 0.95 ± 0.09. To “A0A087WY82|Q9Y624|Q9Y624-2 (UniProt Q9Y624)” belongs 0.898 ± 0.011. To E9PPH5|Q9BTT0|Q9BTT0-3 (UniProt Q9BTT0) belongs 1.08 ± 0.079.

With A0A087WWS1|Q96FV9 (UniProt Q96FV9), the NP40-soluble protein abundance stood at 2.4 ± 0.91.

With E9PHG5|Q6UW02|Q6UW02-2 (UniProt Q6UW02), the NP40-soluble protein abundance was 0.884 ± 0.14. The result for “H0YIE9|O94952|O94952-1|Q4G104 (UniProt O94952)” reads 0.921 ± 0.089. The result for G5E9Z2|Q96KA5|Q96KA5-2 (UniProt Q96KA5) reads 0.96 ± 0.04. The result for “A8MQB8|G3V0J0|Q06787|Q06787-2|Q06787-3|Q06787-4|Q06787-5|Q06787-6|Q06787-7|Q06787-8|Q06787-9 (UniProt Q06787)” reads 2.1 ± 0.11; that for A0A0C4DGS0|P56556 (UniProt P56556), 1.01 ± 0.1; that for E7EX48|P51957|P51957-3 (UniProt P51957), 1.06 ± 0.25. Regarding H0YEN5|P15880 (UniProt P15880), the NP40-soluble protein abundance amounted to 0.774 ± 0.2.

Consider “C9IY68|C9J384|Q9BQ75|Q9BQ75-2 (UniProt Q9BQ75)”, for which the NP40-soluble protein abundance turned out to be 1.31 ± 0.04. For B4E1Q4|O14730|O14730-2 (UniProt O14730), the NP40-soluble protein abundance was found to be 0.704 ± 0.041. The result for “E7EN86|P52747|P52747-2|P52747-3 (UniProt P52747)” reads 1.02 ± 0.045. The result for A6NFX8|Q9UKK9 (UniProt Q9UKK9) reads 0.93 ± 0.01; that for F5H136|P17987 (UniProt P17987), 1.02 ± 0.2. Turning to “E9PKP7|E9PLT2|P17480|P17480-2 (UniProt P17480)”, the NP40-soluble protein abundance was 1.87 ± 0.13. To A0A087X256|Q2M389 (UniProt Q2M389) belongs 0.889 ± 0.024. The result for E9PSH8|P07766 (UniProt P07766) reads 0.983 ± 0.11; that for D6RAN8|H7C5U8|Q9P0M9 (UniProt Q9P0M9), 1.58 ± 0.84; that for “G5E953|Q13615|Q13615-2|Q13615-3 (UniProt Q13615)”, 0.971 ± 0.028. To H3BMU3|O60268|O60268-3 (UniProt O60268) belongs 0.998 ± 0.096. Take “F8W0Q9|Q8NEY8-2|Q8NEY8-8|Q8NEY8-9|Q8NEY8-3|Q8NEY8 (UniProt Q8NEY8)”: the NP40-soluble protein abundance amounted to 1.77 ± 0.42. The result for C9J8R4|C9JVE2|Q96GG9 (UniProt Q96GG9) reads 0.84 ± 0.084; that for A0A087WXI1|Q6NVY1 (UniProt Q6NVY1), 0.841 ± 0.096.
